D2 PAM-1: Beta-Arrestin HTS for Positive Allosteric Modulators of the Human D2 Dopamine Receptor: Potentiators. DiscoveRx D2 beta-arrestin cells, luminescence, 90 min; 100% = 57 uM dopamine signal. potentiation, % (test concentration not listed). 360,000 compounds, 0.23% hits. AID 624464, 2012; in the data active = potentiation above about 50%; inconclusive = mostly about 30% to 49%
Target sequence (P14416 whole entry, looked up): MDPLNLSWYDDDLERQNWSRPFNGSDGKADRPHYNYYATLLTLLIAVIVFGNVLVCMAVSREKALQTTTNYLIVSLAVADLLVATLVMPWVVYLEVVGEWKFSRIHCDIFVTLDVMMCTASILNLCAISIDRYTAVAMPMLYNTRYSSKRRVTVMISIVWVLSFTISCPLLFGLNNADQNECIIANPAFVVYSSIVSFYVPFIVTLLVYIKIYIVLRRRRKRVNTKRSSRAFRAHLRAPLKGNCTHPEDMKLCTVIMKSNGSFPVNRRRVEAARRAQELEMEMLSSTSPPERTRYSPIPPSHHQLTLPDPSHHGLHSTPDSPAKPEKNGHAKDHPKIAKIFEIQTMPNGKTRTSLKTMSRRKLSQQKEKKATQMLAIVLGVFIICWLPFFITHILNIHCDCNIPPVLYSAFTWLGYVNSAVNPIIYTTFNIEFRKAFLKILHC
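D2 cells co-treated with compound plus 50 nM dopamine (EC20) for 90 min at 37 deg C to detect potentiation. Beta-arrestin recruitment was read as enzyme-fragment luminescence after 1 h at ambient temperature. Full response was set by 57 uM dopamine.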
LDHA block: qHTS assay for inhibitors of human lactate dehydrogenase; activity change, % (values are at about 110 or 230 µM); 480,000 compounds, 0.15% hits; purified LDHA, NADH/diaphorase-resazurin fluorescence; hits give low values; L-lactate dehydrogenase A chain (Homo sapiens), P00338; in the data active = activity change below about -30%; inconclusive = mostly about -25% to -30%;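 also: plate controls were DMSO wells for no effect and wells without enzyme for full effect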
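Remaining NADH was detected by diaphorase (0.133 mg/mL) converting 37 µM resazurin to fluorescent resorufin, read at 0 and 20 minutes. The preceding 5-minute room-temperature reaction used 2 nM LDHA, 0.2 mM sodium pyruvate and 0.06 mM NADH at pH 7.4.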
D2 PAM-2: HTS Assay for Positive Allosteric Modulators of the Human D2 Dopamine Receptor: Primary Screen for Potentiators; D(2) dopamine receptor (Homo sapiens), P14416; HEK293 T-REx D2, calcium flux, EC20 dopamine potentiation; potentiation, % at 10 µM; 340,000 compounds, 0.34% hits;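 active = potentiation over 3 SD above the plate norm, cut at about 30% in these data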; also: 0% is about no effect
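Potentiation of an EC20 dopamine calcium response measured kinetically over 180 s, after a preceding 180 s compound-only read flagging agonists. Cells: inducible Hek293 Trex D2 line, 4000/well, cultured overnight at 30 C before dye loading.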
D2 antag: HTS Assay for Allosteric Antagonists of the Human D2 Dopamine Receptor: Primary Screen for Antagonists; D(2) dopamine receptor (Homo sapiens), P14416; HEK293 TREx D2 cells, calcium flux, dopamine EC80; inhibition, % at 10 µM; 340,000 compounds, 2% hits; AID 485344, 2010; in the data active = inhibition above about 30%; inactive = below that, where a call was filed; also: 0% is about no effect
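Dopamine at EC80 is the agonist stimulus; test compounds precede it by 180 s. Calcium flux read kinetically in a force-coupled, inducible HEK293 T-REx D2 cell line.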
D2 ag-1: Beta-Arrestin HTS for Positive Allosteric Modulators of the Human D2 Dopamine Receptor: Agonists; D(2) dopamine receptor (Homo sapiens), P14416; DiscoveRx PathHunter D2 beta-arrestin, luminescence, 90 min; 100% = 57 uM dopamine signal; activation, % (concentration not given with the values); 360,000 compounds, 0.084% hits; AID 624465, 2012; in the data active = activation above about 40%; inconclusive = between about 15% and that limit
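DiscoveRx PathHunter D2 beta-arrestin cells (2,100/well) attached overnight, then compound-stimulated 90 min at 37 C in HBSS/10 mM HEPES/0.1% Tween-20 buffer; beta-galactosidase complementation read by luminescence after 1 h at ambient temperature. Dopamine 57 uM final (EC100) as control.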
D2 ag-2: HTS Assay for Allosteric Agonists of the Human D2 Dopamine Receptor: Primary Screen for Agonists. HEK293 T-REx D2 cells, calcium flux agonist mode. activation, % at 2 µM. 340,000 compounds, 0.53% hits. AID 485358, 2010;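 active = activation over 3 SD above normal in the single-dose calcium agonist read, cut at about 30% in these data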; also: 0% is about no effect
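HEK293 Trex D2 cells, tetracycline-induced, o/n 30 C 5% CO2; no-wash Ca dye, RT 30–90 min; 10-cycle baseline, 23 nl cpd added, kinetic Ca read 180 s; agonist hits = positive Ca response.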
* = called active by the depositor; ? = inconclusive; / = no result shown. Shown are actives, neighbours in structure and some others; about 2.1% of the full set was active somewhere.

SMILES	D2 PAM-1	LDHA block	D2 PAM-2	D2 antag	D2 ag-1	D2 ag-2
N#CC1(C#N)CC2(O)NC(=O)C1(C#N)C(c1ccccc1)C2Br (stereo not given)	/	-1.3	/	/	/	/
COc1cccc(/C=C/C(=O)OCC(=O)Nc2ccc(Cl)c(S(=O)(=O)N(C)C)c2)c1	0.2	-3.7	3.9	-15.1	-3.2	1.7
COc1ccccc1N1CCN(CCCCN2C(=O)C3CCCCN3C2=O)CC1 (stereo not given)	-28.1	3.1	-18.2	94.3*	1.4	0.3
Cc1ccc2[nH]c3c(c2c1)CCCC3	/	62.3	/	/	/	/
CC1c2ccccc2SC(CCCN(C)C)c2ccccc21 (stereo not given)	-39.0	-6.3	-26.9	50.5*	-2.0	5.7
COC(=O)c1cc(NC(=O)Cc2cc(OC)c(OC)c(OC)c2)cc(C(=O)OC)c1	-26.9	-2.9	3.4	40.3*	0.4	-1.1
CCN(Cc1ccccc1)c1ccc(/C=N/NS(=O)(=O)c2cc(C)ccc2C)cc1	/	14.6	/	/	/	/
O=C(/C=C/c1ccccc1Cl)Nc1ccccc1	-2.8	-3.4	-13.5	-6.7	3.5	-0.9
COc1cccc(NCc2cc(=O)n3[nH]c(-c4ccc(C)cc4)nc3n2)c1	/	11.3	/	/	/	/
Cc1ccc(NC(=O)C(C)Sc2nc(-c3ccccc3)cc(=O)[nH]2)cc1 (stereo not given)	-7.5	-3.3	-0.8	36.5*	-2.7	-0.6
COc1ccc(NC(=O)CC2SC(N3CCOCC3)=NC2=O)cc1OC (stereo not given)	-3.4	-1.3	-22.4	72.8*	1.8	0.7
Cn1c(SCC(=O)Nc2ccccc2)nnc1C(F)(F)F	-7.8	-5.2	-4.1	10.4	4.9	0.7
CCOc1ccc(S(=O)(=O)N2CC(=O)Nc3ccccc32)cc1C#N	-1.3	-3.4	-4.5	2.2	-2.6	0.1
CCCCNc1nc(-c2ccc3c(c2)CC(=O)N3)cs1	/	1.5	/	/	/	/
CC1CCN(C(=O)c2cc3c(=O)n4ccccc4nc3s2)CC1	-2.5	-3.4	2.3	2.0	-2.1	-2.7
CN(C)c1ccc(C(=O)/C=C/c2ccc(Br)cc2)cc1	-11.7	0.8	-16.5	-20.3	-3.4	1.5
O=C(NNC(=O)c1ccccc1F)c1cccs1	-1.7	4.3	-5.5	23.8	-3.1	0.1
Cc1ccc(CC(=O)N2CCC(NS(=O)(=O)c3ccc(C)cc3)CC2)cc1	/	4.8	/	/	/	/
COc1ccccc1N1CCN(CC(=O)c2c(C)[nH]c3cc(C)ccc23)CC1	-13.8	3.2	-29.8	63.9*	-3.4	-0.1
CC(=O)c1ccc(N2CCN(C(=O)/C=C/c3ccc(S(=O)(=O)N4CCOCC4)cc3)CC2)cc1	-7.0	3.0	-7.6	49.7*	-3.3	0.7
COc1ccc(NC2=Nc3ccccc3CC2)cc1	-27.8	-3.5	-38.7	46.2*	-1.6	1.6
CCOc1ccc(S(=O)(=O)N(CC(=O)Nc2cccc(C)c2)c2ccccc2)cc1	/	-34.4*	/	/	/	/
COc1ccc2c(c1)c(C(O)CN1CCN(Cc3ccc4c(c3)OCO4)CC1)c(C)n2C (stereo not given)	-32.5	-2.0	3.2	5.4	0.9	1.1
CCN(c1ccccc1C)S(=O)(=O)c1cc2c3c(c1)CCC(=O)N3CCC2	-3.6	-7.3	41.4*	20.7	-4.1	-0.9
CCN(CC)c1ccc(/C=C2/C(=O)c3ccc(C(=O)O)cc3C2=O)cc1	-32.0	24.0	-1.7	28.4	-2.6	84.2*
SMILES	D2 PAM-1	LDHA block	D2 PAM-2	D2 antag	D2 ag-1	D2 ag-2
CC(C)(CNC(=S)Nc1cccc(C(F)(F)F)c1)N1CCCCC1	/	-4.8	/	/	/	/
CC(C)c1ccccc1OCC(=O)N(C)CC(=O)Nc1ccc(F)cc1	-45.8	-0.7	-22.2	55.8*	-2.9	-0.1
CC(C)(C)c1ccc(OCCOc2ccccc2/C=C(/C#N)C(N)=O)cc1	/	3.8	/	/	/	/
Nc1nonc1-n1nnc(C(=O)N/N=C/c2cccc(Cl)c2)c1-c1ccc2c(c1)OCO2	-8.2	-0.7	0.8	-36.5	-8.3	0.8
CCCNc1c(NC(=O)Nc2ccc(C)cc2)c(=O)oc2ccccc12	/	-3.0	/	/	/	/
NC(=O)C[n+]1cccc(CNC(=O)c2ccc(OC(F)F)cc2)c1	0.6	-2.5	0.7	31.7*	-3.8	2.0
CCN(CC)CCOc1nnc(-c2ccc(C)cc2)c2ccccc12	-12.3	-0.4	6.1	35.6*	-3.6	-0.1
N/C(=N\OC(=O)c1cccc(Br)c1)c1ccc(Br)cc1	100.5*	-3.6	-5.4	7.1	13.3	-0.5
Brc1cccc(OCCN2CCOCC2)c1	-71.7	-21.4	-10.6	2.4	-5.5	0.7
N#Cc1ccc(OCCSCc2cccc(F)c2)cc1	/	14.0	/	/	/	/
C1=CCC(CN2CCN(C3CCCCCC3)CC2)CC1 (stereo not given)	-16.4	-23.5	/	-23.6	-0.6	0.5
COc1ccc(NC(=O)N2CCCC(C(=O)NC(C)C)C2)cc1 (stereo not given)	4.4	-4.7	-3.4	32.7*	-0.7	-0.1
CC(NCC(=O)Nc1ccccc1C(=O)NC1CC1)c1ccc(S(N)(=O)=O)cc1 (stereo not given)	1.2	-32.7*	8.2	4.0	-3.7	-0.4
CCn1cnc2c(cnn2-c2ccccc2)c1=O	-3.2	-2.7	-8.7	26.4	0.0	-0.5
COc1cc(OC)cc(C(=O)NC2CCN(CCCOc3ccccc3)CC2)c1	-5.1	-19.8	-11.1	46.9*	-4.6	0.0
Cc1ccc(-c2c(C)nn3c2NC(=O)CCC3=O)cc1S(=O)(=O)NCc1ccc(F)cc1	/	-6.6	/	/	/	/
O=C(Nc1ccc(Cl)c(Cl)c1)c1ccc(Cn2c(=O)[nH]c3ccsc3c2=O)cc1	-0.5	-32.2*	2.7	-9.1	-8.7	-0.4
N#C/C(=C/c1ccc(O)cc1)c1nc2ccccc2o1	/	5.6	/	/	/	/
CCCCS(=O)(=O)CC(COc1ccccc1)OC(=O)c1ccccc1 (stereo not given)	-6.3	5.4	0.6	34.9*	-3.0	1.3

Source: PubChem
